# Results filed as inconclusive are left out. The source made the active and inactive calls. The calls were made as follows, unless noted: active = hit-call score of the fitted dose curve at least 0.9, where 1 is the maximum; inactive = score below 0.9.
# Columns and labels:
# [1] = ATG_Sox_CIS: Attagene CIS-FACTORIAL HepG2 Assay for human SRY-box transcription factor (SOX) (AID 2282960); conditions: HepG2 Attagene cis-factorial SOX reporter, mRNA; actives raise or lower the signal
# Outline: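 Using transiently transfected HepG2 cells, reporter transcription driven by cis elements was assessed 24 h after dosing. Signal was fluorescence of capillary-separated RT-PCR products, with DMSO defining baseline activity.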
# [2] = molecular target: Transcription factor Sp1 (Homo sapiens) (UniProt P08047); test: ATG_Sp1_CIS: Attagene CIS-FACTORIAL HepG2 Assay for human Specificity Protein 1 (Sp1) (AID 2282961); conditions: HepG2 Sp1 cis-reporter transcription, actives raise or lower the signal
# Outline: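 After transient transfection of HepG2 cells with cis-promoter reporter units and 24 h chemical treatment, reporter transcripts were quantified by RT-PCR and capillary electrophoresis fluorescence. Gain- and loss-of-signal fitted against DMSO.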
# [3] = ATG_SREBP_CIS: Attagene CIS-FACTORIAL HepG2 Assay for human Sterol Regulatory Element Binding (SREBP) (AID 2282962); conditions: HepG2 Attagene cis-factorial SREBP reporter, mRNA; actives raise or lower the signal
# Outline: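 Values derive from bidirectional curve fitting with DMSO as baseline. The underlying measurement is reporter mRNA from cis-element-regulated units in transiently transfected HepG2, quantified by RT-PCR and capillary electrophoresis after 24 h exposure.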
# [4] = molecular target: Signal transducer and activator of transcription 3 (Homo sapiens) (UniProt P40763); test: ATG_STAT3_CIS: Attagene CIS-FACTORIAL HepG2 Assay for human Signal Transducer and Activator of Transcription 3 (STAT3) (AID 2282963); conditions: HepG2, Attagene cis-factorial STAT3 reporter transcription; actives raise or lower the signal
# Outline: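 HepG2, MRTU-transfected, 24 h dosing. RNA → RT → PCR → FAM label → HpaI → CE. Bidirectional fit vs DMSO.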
# [5] = ATG_TA_CIS: Attagene CIS-FACTORIAL HepG2 Assay for human TA Basal Promoter (AID 2282964); conditions: HepG2 Attagene CIS-factorial TA basal promoter reporter; actives raise or lower the signal
# Outline: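 Fluorescence from labelled RT-PCR reporter fragments, separated by capillary electrophoresis, gives the signal. Cells: HepG2 transiently carrying multiple reporter units, 24 h chemical dosing. Gain or loss relative to DMSO.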
# [6] = ATG_TCF_b_cat_CIS: Attagene CIS-FACTORIAL HepG2 Assay for human T-Cell-Factor with beta-catenin (TCF/b-cat) (AID 2282965); conditions: HepG2 TCF/beta-catenin cis-reporter transcription, actives raise or lower the signal
# Outline: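 HepG2 cells transiently transfected with multiple cis-promoter-regulated reporter transcription units, so endogenous transcription factor activity is measured. Reporter mRNA read 24 hours after dosing by RT-PCR, fluorescent labelling and capillary electrophoresis; bidirectional fitting against DMSO.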
# [7] = ATG_TAL_CIS: Attagene CIS-FACTORIAL HepG2 Assay for human TAL Basal Promoter (AID 2282966); conditions: HepG2 Attagene cis-factorial TAL promoter reporter; actives raise or lower the signal;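 also: background control endpoint measuring basal TAL promoter reporter mRNA not a specific factor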
# Outline: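 Basal-promoter background-control endpoint from a multiplexed HepG2 reporter panel. Cells were exposed 24 h, then reporter mRNA was read by RT-PCR/CE fluorescence and fitted in both directions relative to DMSO.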
# [8] = ATG_TGFb_CIS: Attagene CIS-FACTORIAL HepG2 Assay for human Transforming Growth Factor (TGF) (AID 2282967); conditions: HepG2 Attagene CIS TGFb reporter, mRNA transcription; actives raise or lower the signal
# Outline: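 Bidirectional fitting relative to DMSO gave the endpoint. Underlying data: reporter mRNA from HepG2 cells carrying transiently transfected cis-regulated reporter constructs, harvested 24 h after dosing and analyzed by RT-PCR and capillary electrophoresis.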
# [9] = molecular target: X-box-binding protein 1 (Homo sapiens) (UniProt P17861); test: ATG_Xbp1_CIS: Attagene CIS-FACTORIAL HepG2 Assay for human X-box Binding Protein 1 (XBP1) (AID 2282972); conditions: HepG2 XBP1 cis-element reporter, Attagene multiplex; actives raise or lower the signal
# Outline: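 Human hepatoma HepG2, cis-element reporter system, 24 h treatment; mRNA quantified by RT-PCR/CE fluorescence; fit relative to DMSO.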
# [10] = ATG_M_19_TRANS: Attagene TRANS-FACTORIAL HepG2 Assay for M19 Transcription Factor (Internal Marker) (AID 2282974; active = hit-call score of the fitted dose curve at least 0.9, where 1 is the maximum); conditions: HepG2 Attagene TRANS-FACTORIAL M19 internal marker reporter
# Outline: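 Gain-of-signal in reporter mRNA, relative to DMSO, was scored from capillary electrophoresis fluorescence. HepG2 cells carried transiently transfected multiple reporter transcription units and were incubated with test chemicals for 24 h.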
# [11] = ATG_GAL4_TRANS: Attagene TRANS-FACTORIAL HepG2 Assay for GAL4 (Internal Marker) (AID 2282976; active = hit-call score of the fitted dose curve at least 0.9, where 1 is the maximum); conditions: HepG2 Attagene TRANS GAL4 internal marker reporter
# Outline: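 Background-control readout: GAL4-UAS reporter transcript in transiently transfected HepG2 cells after 24 h compound exposure. Measured by RT-PCR, 6-FAM primer extension, HpaI digest and capillary electrophoresis; gain-of-signal fit versus DMSO.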
# [12] = molecular target: Bile acid receptor (Homo sapiens) (UniProt Q96RI1); test: ATG_FXR_TRANS: Attagene TRANS-FACTORIAL HepG2 Assay for Farnesoid X Receptor (FXR) (AID 2282979; active = hit-call score of the fitted dose curve at least 0.9, where 1 is the maximum;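 also: hits raise reporter mRNA above DMSO so AC50 marks FXR activation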); conditions: HepG2 Attagene TRANS FXR-GAL4 reporter transcription
# Outline: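 HepG2 cells were transiently transfected with GAL4-UAS reporters driven by chimeric NR-Gal4 proteins and dosed for 24 h. Reporter mRNA was quantified by RT-PCR, fluorescent labelling, HpaI digestion and capillary electrophoresis, with gain of signal scored versus DMSO.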
# [13] = molecular target: Steroid hormone receptor ERR1 (Homo sapiens) (UniProt P11474); test: ATG_ERRa_TRANS: Attagene TRANS-FACTORIAL HepG2 Assay for human Estrogen-Related Receptor alpha (ERRa) (AID 2282971; active = hit-call score of the fitted dose curve at least 0.9, where 1 is the maximum); conditions: HepG2 Attagene TRANS reporter, ERRa transactivation
# Outline: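 HepG2 cells transiently transfected with GAL4-UAS reporter units and chimeric NR-Gal4 constructs; after 24 hour compound incubation, reporter mRNA quantified by RT-PCR, fluorescent labelling and capillary electrophoresis, gain of signal versus DMSO.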
# [14] = molecular target: Estrogen-related receptor gamma (Homo sapiens) (UniProt P62508); test: ATG_ERRg_TRANS: Attagene TRANS-FACTORIAL HepG2 Assay for human Estrogen-Related Receptor gamma (ERRg) (AID 2282977; active = hit-call score of the fitted dose curve at least 0.9, where 1 is the maximum;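 also: hits increase reporter signal over DMSO so potencies reflect activators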); conditions: HepG2 Attagene TRANS reporter, ERRg transactivation
# Outline: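 Induction of reporter transcripts through a chimeric NR-Gal4 protein is quantified in transfected human HepG2 liver cells after 24 h chemical exposure, using RT-PCR with capillary electrophoresis detection and DMSO as baseline.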
# [15] = molecular target: Oxysterols receptor LXR-alpha (Homo sapiens) (UniProt Q13133); test: ATG_LXRa_TRANS: Attagene TRANS-FACTORIAL HepG2 Assay for human Liver X Receptor alpha (LXRa) (AID 2282980; active = hit-call score of the fitted dose curve at least 0.9, where 1 is the maximum); conditions: HepG2 Attagene TRANS reporter, LXRa transactivation
# Outline: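 HepG2 cells transiently transfected with GAL4-UAS reporter units for chimeric NR-Gal4 proteins, exposed to chemicals for 24 h. Reporter mRNA quantified by RT-PCR and capillary electrophoresis; gain of signal fitted relative to DMSO.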
# [16] = ATG_VDRE_CIS: Attagene CIS-FACTORIAL HepG2 Assay for human Vitamin D Receptor Element (VDRE) (AID 2282968); conditions: HepG2 VDRE cis-reporter transcription, actives raise or lower the signal
# Outline: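 Steps: transfect HepG2 with multiple reporter transcription units; dose chemicals 24 h; isolate RNA; RT-PCR; label with 6-FAM primer extension; HpaI digest; capillary electrophoresis. Curves fitted both directions against DMSO.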
# [17] = molecular target: Nuclear receptor subfamily 1 group I member 3 (Homo sapiens) (UniProt Q14994); test: ATG_CAR_TRANS: Attagene TRANS-FACTORIAL HepG2 Assay for human Constitutive Androstane Receptor (CAR) (AID 2282969; active = hit-call score of the fitted dose curve at least 0.9, where 1 is the maximum;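 also: activators raise reporter mRNA above DMSO so AC50 marks induction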); conditions: HepG2 Attagene TRANS-FACTORIAL CAR reporter
# Outline: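 Steps: transient transfection of HepG2 with multiple GAL4-UAS reporter units; 24 h compound incubation; RNA isolation, RT-PCR, 6-FAM primer extension, HpaI digest; capillary electrophoresis. Gain-of-signal relative to DMSO negative control.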
# [18] = molecular target: Glucocorticoid receptor (Homo sapiens) (UniProt P04150); test: ATG_GR_TRANS: Attagene TRANS-FACTORIAL HepG2 Assay for human Glucocorticoid Receptor (GR) (AID 2282978; active = hit-call score of the fitted dose curve at least 0.9, where 1 is the maximum;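 also: activators score as hits since higher reporter transcript over DMSO is fitted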); conditions: HepG2 Attagene TRANS GR reporter, mRNA transcription
# Outline: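 HepG2 transient transfection, multiple reporter units, GAL4-UAS under NR-GAL4 chimera control. 24 h treatment. Reporter mRNA by RT-PCR/CE fluorescence, DMSO as negative control.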
# [19] = molecular target: Estrogen receptor (Homo sapiens) (UniProt P03372); test: ATG_ERa_TRANS: Attagene TRANS-FACTORIAL HepG2 Assay for human Estrogen Receptor alpha (ERa) (AID 2282970; active = hit-call score of the fitted dose curve at least 0.9, where 1 is the maximum); conditions: HepG2 Attagene TRANS ERa GAL4 reporter, mRNA
# Outline: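 Gal4-fusion ERa transactivation, measured as reporter transcript level in transiently transfected HepG2 cells. Exposure 24 h; RT-PCR plus capillary electrophoresis with fluorescence detection.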
# Chain of Bile acid receptor (Homo sapiens) (Q96RI1 whole entry, looked up, the tested form may be a part): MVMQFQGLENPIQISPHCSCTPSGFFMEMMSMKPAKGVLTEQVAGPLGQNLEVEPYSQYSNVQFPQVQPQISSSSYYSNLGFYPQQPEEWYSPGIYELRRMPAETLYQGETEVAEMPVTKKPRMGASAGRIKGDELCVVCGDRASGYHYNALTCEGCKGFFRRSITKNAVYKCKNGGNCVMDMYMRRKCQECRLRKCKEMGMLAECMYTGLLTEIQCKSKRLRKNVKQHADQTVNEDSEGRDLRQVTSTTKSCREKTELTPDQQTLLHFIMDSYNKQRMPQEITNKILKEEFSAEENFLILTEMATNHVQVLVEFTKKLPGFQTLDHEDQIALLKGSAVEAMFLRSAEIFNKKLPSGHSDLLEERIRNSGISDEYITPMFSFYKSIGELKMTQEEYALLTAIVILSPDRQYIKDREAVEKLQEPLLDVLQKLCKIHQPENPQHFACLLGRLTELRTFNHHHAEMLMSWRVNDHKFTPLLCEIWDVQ
# Chain of Estrogen-related receptor gamma (Homo sapiens) (P62508 whole entry, looked up, the tested form may be a part): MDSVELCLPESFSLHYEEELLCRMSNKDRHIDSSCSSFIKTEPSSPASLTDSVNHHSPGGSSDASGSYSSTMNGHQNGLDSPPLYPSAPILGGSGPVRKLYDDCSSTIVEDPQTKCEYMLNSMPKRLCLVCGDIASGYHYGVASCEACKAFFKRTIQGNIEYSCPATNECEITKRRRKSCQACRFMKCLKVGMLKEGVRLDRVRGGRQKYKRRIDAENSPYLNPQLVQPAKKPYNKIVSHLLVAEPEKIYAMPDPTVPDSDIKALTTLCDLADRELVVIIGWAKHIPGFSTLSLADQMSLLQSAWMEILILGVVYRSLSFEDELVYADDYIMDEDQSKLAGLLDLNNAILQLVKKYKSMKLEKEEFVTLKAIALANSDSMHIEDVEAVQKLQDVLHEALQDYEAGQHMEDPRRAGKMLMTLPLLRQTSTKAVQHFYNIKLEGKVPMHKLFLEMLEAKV
# Chain of Nuclear receptor subfamily 1 group I member 3 (Homo sapiens) (Q14994 whole entry, looked up, the tested form may be a part): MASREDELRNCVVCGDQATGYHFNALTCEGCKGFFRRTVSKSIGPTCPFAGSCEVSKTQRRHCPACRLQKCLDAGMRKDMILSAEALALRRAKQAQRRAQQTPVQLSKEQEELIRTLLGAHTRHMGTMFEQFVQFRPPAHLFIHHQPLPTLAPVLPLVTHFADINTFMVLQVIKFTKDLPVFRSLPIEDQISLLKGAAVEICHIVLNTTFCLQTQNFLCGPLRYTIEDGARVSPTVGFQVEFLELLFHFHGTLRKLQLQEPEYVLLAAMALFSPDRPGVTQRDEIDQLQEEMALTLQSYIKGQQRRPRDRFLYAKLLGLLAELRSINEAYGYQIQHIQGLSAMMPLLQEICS
# Chain of Transcription factor Sp1 (Homo sapiens) (P08047 whole entry, looked up): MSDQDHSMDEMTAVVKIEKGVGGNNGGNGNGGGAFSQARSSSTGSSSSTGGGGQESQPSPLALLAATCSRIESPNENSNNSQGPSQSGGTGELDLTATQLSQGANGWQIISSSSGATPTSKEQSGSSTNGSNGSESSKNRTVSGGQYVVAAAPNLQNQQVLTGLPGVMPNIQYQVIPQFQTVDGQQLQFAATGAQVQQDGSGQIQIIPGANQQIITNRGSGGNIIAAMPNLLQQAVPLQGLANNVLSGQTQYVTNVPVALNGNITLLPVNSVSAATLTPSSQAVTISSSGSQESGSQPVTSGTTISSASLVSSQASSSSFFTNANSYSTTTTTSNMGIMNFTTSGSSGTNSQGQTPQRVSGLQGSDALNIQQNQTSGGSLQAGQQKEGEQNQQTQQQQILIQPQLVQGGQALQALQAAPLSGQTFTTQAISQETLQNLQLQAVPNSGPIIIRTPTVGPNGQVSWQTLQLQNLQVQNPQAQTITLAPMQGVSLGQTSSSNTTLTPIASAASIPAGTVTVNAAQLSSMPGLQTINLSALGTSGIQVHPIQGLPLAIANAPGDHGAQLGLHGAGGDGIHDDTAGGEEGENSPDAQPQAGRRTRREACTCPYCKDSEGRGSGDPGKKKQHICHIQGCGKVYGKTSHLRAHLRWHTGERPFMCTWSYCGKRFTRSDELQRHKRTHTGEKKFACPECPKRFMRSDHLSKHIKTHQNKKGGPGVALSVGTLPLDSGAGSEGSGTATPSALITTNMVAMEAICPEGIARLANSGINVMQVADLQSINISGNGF
# Chain of Oxysterols receptor LXR-alpha (Homo sapiens) (Q13133 whole entry, looked up, the tested form may be a part): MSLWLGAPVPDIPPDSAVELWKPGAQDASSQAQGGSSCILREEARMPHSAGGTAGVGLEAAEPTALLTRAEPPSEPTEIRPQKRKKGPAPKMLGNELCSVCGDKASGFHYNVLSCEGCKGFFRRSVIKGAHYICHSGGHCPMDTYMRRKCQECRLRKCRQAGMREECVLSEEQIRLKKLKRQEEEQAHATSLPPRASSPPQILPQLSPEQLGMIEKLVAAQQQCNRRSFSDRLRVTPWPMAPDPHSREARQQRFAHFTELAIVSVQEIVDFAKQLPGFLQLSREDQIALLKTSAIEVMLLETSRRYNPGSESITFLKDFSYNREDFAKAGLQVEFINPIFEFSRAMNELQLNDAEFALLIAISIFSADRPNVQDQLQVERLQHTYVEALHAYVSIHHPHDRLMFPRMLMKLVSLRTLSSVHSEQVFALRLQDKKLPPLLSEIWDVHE
# Chain of X-box-binding protein 1 (Homo sapiens) (P17861 whole entry, looked up): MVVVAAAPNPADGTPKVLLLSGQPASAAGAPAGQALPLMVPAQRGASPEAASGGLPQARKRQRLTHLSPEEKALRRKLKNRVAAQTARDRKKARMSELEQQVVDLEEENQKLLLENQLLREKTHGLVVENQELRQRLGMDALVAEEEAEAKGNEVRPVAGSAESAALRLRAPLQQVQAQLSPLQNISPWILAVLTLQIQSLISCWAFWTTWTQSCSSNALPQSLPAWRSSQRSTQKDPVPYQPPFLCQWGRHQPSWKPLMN
# Chain of Steroid hormone receptor ERR1 (Homo sapiens) (P11474 whole entry, looked up, the tested form may be a part): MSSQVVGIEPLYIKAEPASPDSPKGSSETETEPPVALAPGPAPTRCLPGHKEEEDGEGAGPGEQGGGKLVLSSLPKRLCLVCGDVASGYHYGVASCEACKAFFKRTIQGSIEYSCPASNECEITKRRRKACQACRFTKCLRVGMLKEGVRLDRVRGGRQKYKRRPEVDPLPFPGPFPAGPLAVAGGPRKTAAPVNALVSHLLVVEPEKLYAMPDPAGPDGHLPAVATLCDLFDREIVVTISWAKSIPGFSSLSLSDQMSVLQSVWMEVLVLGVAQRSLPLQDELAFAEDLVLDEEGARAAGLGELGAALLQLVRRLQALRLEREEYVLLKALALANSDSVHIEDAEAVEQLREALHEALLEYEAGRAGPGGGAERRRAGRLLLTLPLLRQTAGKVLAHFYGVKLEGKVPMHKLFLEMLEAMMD
# Chain of Glucocorticoid receptor (Homo sapiens) (P04150 whole entry, looked up, the tested form may be a part): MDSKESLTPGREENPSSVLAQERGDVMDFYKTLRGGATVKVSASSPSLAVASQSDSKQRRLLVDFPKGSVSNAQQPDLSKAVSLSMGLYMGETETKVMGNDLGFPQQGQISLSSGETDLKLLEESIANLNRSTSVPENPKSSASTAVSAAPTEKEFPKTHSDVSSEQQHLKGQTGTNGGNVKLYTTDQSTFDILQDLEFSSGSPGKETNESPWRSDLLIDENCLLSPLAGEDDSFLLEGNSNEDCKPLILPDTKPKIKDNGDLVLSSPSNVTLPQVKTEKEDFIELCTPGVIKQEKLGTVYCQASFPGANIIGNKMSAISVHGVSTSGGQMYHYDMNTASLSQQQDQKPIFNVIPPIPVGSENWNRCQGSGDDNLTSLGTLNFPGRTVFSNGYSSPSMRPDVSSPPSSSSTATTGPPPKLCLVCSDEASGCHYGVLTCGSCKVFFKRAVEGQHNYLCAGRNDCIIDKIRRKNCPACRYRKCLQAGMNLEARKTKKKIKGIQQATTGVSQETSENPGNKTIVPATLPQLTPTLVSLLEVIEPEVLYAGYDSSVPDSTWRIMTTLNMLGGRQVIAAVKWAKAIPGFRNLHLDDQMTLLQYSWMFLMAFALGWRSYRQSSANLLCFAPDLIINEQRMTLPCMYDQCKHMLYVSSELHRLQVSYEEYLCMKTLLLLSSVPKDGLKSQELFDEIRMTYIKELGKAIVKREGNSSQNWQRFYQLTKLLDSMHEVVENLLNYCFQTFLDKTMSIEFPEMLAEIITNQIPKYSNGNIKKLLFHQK
# Chain of Signal transducer and activator of transcription 3 (Homo sapiens) (P40763 whole entry, looked up): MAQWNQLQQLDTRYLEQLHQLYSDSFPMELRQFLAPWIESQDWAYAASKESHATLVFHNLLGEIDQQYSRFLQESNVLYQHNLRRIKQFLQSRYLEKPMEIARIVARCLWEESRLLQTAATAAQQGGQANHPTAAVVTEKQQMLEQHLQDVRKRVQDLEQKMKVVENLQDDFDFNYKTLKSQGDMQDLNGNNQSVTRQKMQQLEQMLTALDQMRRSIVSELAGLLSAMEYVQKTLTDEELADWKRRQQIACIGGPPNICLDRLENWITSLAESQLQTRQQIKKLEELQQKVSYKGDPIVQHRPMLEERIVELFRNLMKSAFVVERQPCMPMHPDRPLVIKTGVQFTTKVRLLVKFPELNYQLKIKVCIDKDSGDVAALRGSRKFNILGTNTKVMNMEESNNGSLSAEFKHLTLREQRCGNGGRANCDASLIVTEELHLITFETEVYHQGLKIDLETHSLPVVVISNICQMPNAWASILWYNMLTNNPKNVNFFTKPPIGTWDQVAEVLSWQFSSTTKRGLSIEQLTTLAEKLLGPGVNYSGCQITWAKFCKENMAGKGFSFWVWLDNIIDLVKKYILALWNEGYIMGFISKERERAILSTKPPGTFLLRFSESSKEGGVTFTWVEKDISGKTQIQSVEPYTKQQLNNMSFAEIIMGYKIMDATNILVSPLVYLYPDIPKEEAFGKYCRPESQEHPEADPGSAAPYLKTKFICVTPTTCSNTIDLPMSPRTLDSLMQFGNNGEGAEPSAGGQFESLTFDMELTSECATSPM
smiles,measurement,setting,value
C[C@H]1C(=O)O[C@@H]2CCN3CC=C(COC(=O)[C@](C)(O)[C@]1(C)O)[C@H]23,outcome,[1],inactive
same,outcome,[2],inactive
same,outcome,[3],inactive
same,outcome,[4],inactive
same,outcome,[5],inactive
same,outcome,[6],inactive
same,outcome,[7],inactive
same,outcome,[8],inactive
same,outcome,[9],inactive
same,outcome,[10],inactive
same,outcome,[11],inactive
same,outcome,[12],inactive
OC[P+](CO)(CO)CO,outcome,[1],inactive
same,outcome,[2],inactive
same,outcome,[3],inactive
same,outcome,[4],inactive
same,outcome,[5],inactive
same,outcome,[6],inactive
same,outcome,[7],inactive
same,outcome,[8],inactive
same,outcome,[9],inactive
same,outcome,[10],inactive
same,outcome,[11],inactive
COc1ccccc1N,outcome,[1],inactive
same,outcome,[2],inactive
same,outcome,[3],inactive
same,outcome,[4],inactive
same,outcome,[5],inactive
same,outcome,[6],inactive
same,outcome,[7],inactive
same,outcome,[8],inactive
same,outcome,[13],inactive
same,outcome,[10],inactive
same,outcome,[11],inactive
same,outcome,[14],inactive
same,outcome,[15],inactive
O=C(N[C@H]1CN2CCC1CC2)c1ccc2c(c1)OCCO2,outcome,[1],inactive
same,outcome,[2],inactive
same,outcome,[3],inactive
same,outcome,[4],inactive
same,outcome,[5],inactive
same,outcome,[7],inactive
same,outcome,[8],inactive
same,outcome,[16],inactive
same,outcome,[17],inactive
same,outcome,[9],inactive
same,outcome,[11],inactive
same,outcome,[14],inactive
same,outcome,[18],inactive
C[C@@H]1O[C@@H](O[C@H]2C[C@@H](O)[C@]3(CO)[C@H]4[C@H](O)C[C@]5(C)[C@@H](C6=CC(=O)OC6)CC[C@]5(O)[C@@H]4CC[C@]3(O)C2)[C@H](O)[C@H](O)[C@H]1O,outcome,[1],inactive
same,AC50,[2],0.0716 µM (active)
same,AC50,[3],0.0716 µM (active)
same,outcome,[4],inactive
same,outcome,[5],inactive
same,AC50,[7],0.165 µM (active)
same,outcome,[8],inactive
same,outcome,[16],inactive
same,outcome,[17],inactive
same,AC50,[9],0.628 µM (active)
same,outcome,[10],inactive
same,outcome,[12],inactive
CC(c1ccc(O)cc1)c1ccc(O)cc1,outcome,[1],inactive
same,outcome,[2],inactive
same,outcome,[3],inactive
same,outcome,[4],inactive
same,outcome,[5],inactive
same,outcome,[7],inactive
same,outcome,[8],inactive
same,outcome,[17],inactive
same,outcome,[13],inactive
same,AC50,[9],130 µM (active)
same,outcome,[10],inactive
same,outcome,[14],inactive
same,outcome,[18],inactive
Cc1cccc(C)c1NC(=O)CN1CCCC1=O,outcome,[1],inactive
same,outcome,[2],inactive
same,outcome,[3],inactive
same,outcome,[4],inactive
same,outcome,[5],inactive
same,outcome,[7],inactive
same,outcome,[8],inactive
same,outcome,[9],inactive
same,outcome,[12],inactive
same,outcome,[15],inactive
CCOP(=S)(OCC)O/N=C(\C#N)c1ccccc1,outcome,[1],inactive
same,outcome,[2],inactive
same,outcome,[3],inactive
same,outcome,[4],inactive
same,outcome,[5],inactive
same,outcome,[6],inactive
same,outcome,[7],inactive
same,outcome,[8],inactive
same,outcome,[13],inactive
same,outcome,[9],inactive
same,outcome,[11],inactive
same,outcome,[14],inactive
same,outcome,[18],inactive
same,outcome,[12],inactive
CCOC(=O)CCN(SN(C)C(=O)Oc1cccc2c1OC(C)(C)C2)C(C)C,outcome,[1],inactive
same,outcome,[2],inactive
same,AC50,[3],100 µM (active)
same,outcome,[4],inactive
same,outcome,[5],inactive
same,outcome,[7],inactive
same,outcome,[8],inactive
same,outcome,[17],inactive
same,outcome,[19],inactive
same,outcome,[13],inactive
same,outcome,[9],inactive
same,outcome,[12],inactive
O=C(Nc1ccc(Br)cc1)c1cc(Br)cc(Br)c1O,outcome,[1],inactive
same,outcome,[2],inactive
same,outcome,[4],inactive
same,outcome,[5],inactive
same,outcome,[6],inactive
same,outcome,[7],inactive
same,AC50,[8],4.16 µM (active)
same,outcome,[19],inactive
same,outcome,[13],inactive
same,AC50,[9],4.92 µM (active)
same,outcome,[10],inactive
same,outcome,[11],inactive
same,outcome,[14],inactive
same,outcome,[12],inactive
same,outcome,[15],inactive
OC(Cc1ccccc1Cl)(Cn1[nH]cnc1=S)C1(Cl)CC1 (configuration not stated),AC50,[1],145 µM (active)
same,outcome,[2],inactive
same,outcome,[4],inactive
same,outcome,[5],inactive
same,outcome,[6],inactive
same,outcome,[7],inactive
same,outcome,[8],inactive
same,AC50,[16],18 µM (active)
same,outcome,[17],inactive
same,AC50,[19],5.83 µM (active)
same,AC50,[9],100 µM (active)
same,outcome,[10],inactive
same,outcome,[12],inactive
same,outcome,[15],inactive
CC(C)[N+](=O)[O-],outcome,[1],inactive
same,outcome,[2],inactive
same,outcome,[3],inactive
same,outcome,[4],inactive
same,outcome,[6],inactive
same,outcome,[7],inactive
same,outcome,[8],inactive
same,outcome,[16],inactive
same,outcome,[9],inactive
same,outcome,[10],inactive
same,outcome,[11],inactive
same,outcome,[18],inactive
same,outcome,[12],inactive
